# Results filed as inconclusive are left out. Calls of active or inactive are those of the source. Unless noted, calls come from the whole dose curve; as a rule, active = well fitted curve in the direction sought with a large enough effect; inconclusive = small, poorly fitted or top-dose-only effect, or another doubt; inactive = no such curve, though single readings can be large; an effect the other way counts as inactive or inconclusive.
# Experiments:
# [1] = qHTS drug screen for cell cycle checkpoint inhibitors in PARPi-resistant BRCA-mutant ovarian cancer cell lines. (AID 1963452; calls by dose curve; note: potency is the fitted concentration of half-maximal effect); details: PEO1/OlaR viability, CellTiter-Glo luminescence, 96 h; for Z-AUC: stronger effect = lower value
# Outline: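 PEO1, PEO4 and PEO1/OlaR ovarian cancer cells, 600 per well, exposed 96 h at 37C to a dilution series. Viability read by CellTiter-Glo luminescence, normalized to DMSO and empty wells; activity summarized as Z-AUC.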
# [2] = target: Cytochrome P450 2C19 (Homo sapiens) (UniProt P33261); assay: qHTS for inhibitors of CYP2C19 against the NCATS DSHEA and TCM libraries (AID 1919974);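 note: luminescence from luciferin released by CYP2C19 oxidation of a pro-luciferin substrate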; note: potency is the fitted concentration of half-maximal effect
# Outline: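 Concentration-response screening with isoform-matched pro-luciferin substrates. The CYP reaction was initiated by NADPH regenerating solution and ran 30-45 min in darkness at room temperature.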
# [3] = KB-3-1 P-gp reporter qHTS against the NCATS DSHEA and TCM libraries (AID 1919975); note: 0% is about no effect
# From the text: (§1) Assay Development and Screening Technology Laboratory (ADST)
# (§2) National Center for Advancing Translational Sciences (NCATS), Rockville, MD
# (§3) National Institute of Health (NIH), Bethesda, Maryland
# (§4) Dietary Supplements and Natural Products have minor oversight of their safety and efficacy. We assembled a collection of Dietary Supplements and Natural Products (DSNP) as well as Traditional Chinese Medicinal (TCM) Plant extracts, which were screened against an in vitro panel of assays, including a liver cytochrome p450 enzyme panel, CAR/PXR signaling pathways, and P-gp transporter assays, to assess their activity. This pipeline facilitated the interrogation of Natural Product-Drug Interaction (NaPDI) through prominent metabolizing pathways. In addition, we compared the activity profiles of the DSNP/TCM substances with those of an approved drug collection. Many of the approved drugs have well-annotated mechanisms of action (MOA) while the MOAs for most of the DSNP and TCM samples remain unknown. Based on the premise that compounds with similar activity profiles tend to share similar targets or MOA, we clustered the library activity profiles to identify overlap with the NCATS Pharmaceutical Collection to predict the MOAs of the DSNP/TCM substances. Overall, we highlight four significant bioactivity profiles (measured by p-values) as examples of this prediction. To assess broad cytotoxicity, we employed screening against a HepG2 cell line. In addition, transporter-mediated drug interactions are utilized in the characterization of DDIs using a P-glycoprotein (P-gp) assays. To profile potential P-gp activity, a differential cell viability was measured against two cell lines: a parental KB-3-1 human cervical adenocarcinoma cell line and the drug-resistant subline KB-8-5-11 that overexpresses P-gp.
# (§5) To this end, we profiled both collections for potential CAR and/or PXR activity, employing a previously published 1536-well qHTS assay.
# (§6) [1] Lee TD, et al. A High-Throughput Screen of a Library of Therapeutics Identifies Cytotoxic Substrates of P-glycoprotein. Mol Pharmacol. Nov 2019;96(5):629-640. doi:10.1124/mol.119.115964
# (§7) PROTOCOL TABLE (as described by Inglese J, Shamu CE and Guy RK. 2007)
# (§8) SEQUENCE No. (e.g., 1, 2, 3, etc.); PARAMETER (e.g., Cells, Incubation, Reagent, etc.); VALUE; DESCRIPTION.
# 1; Cells; 5 uL; KB-3-1 cells, white solid-bottom tissue treated Greiner plate.
# 2; Incubation; 4 hrs; 37C, 95% humidity, 5% CO2.
# 3; Compounds and control; 23 nL; Kalypsis pin tool (Wako USA) equipped with a 1536-well pin head to transfer to the assay plates.
# 4; Incubation; 72 hrs; 37C, 95% humidity, 5% CO2.
# 5; Reagent; 2.5 uL; CellTiter-Glo.
# 6; Centrifuge; 1000 RPM; 15 seconds.
# 7; Incubation; 30 min; room temperature.
# 8; Read; Luminescence; ViewLux plate reader.
# (§9) NOTES (numbers refer to Sequence numbers above)
# 1. Cell line KB-3-1 and its colchicine-selected, P-gp-overexpressing subline KB-8-5-11 were maintained in DMEM (Thermofisher catalog #11965) with 10% FBS and 1% penicillin/streptomycin at 37C in 5% CO2. For the screen, assay medium was identical to culture medium. Briefly, 5 uL of cells at 1 x 10^5 cells/mL (500 cells/well) were dispensed into a 1536-well white solid-bottom tissue treated plate (Greiner Bio-One) using a Multidrop Combi dispenser.
# 2. Plates were incubated at 37C, 95% humidity, 5% CO2 for ~4 hours to allow for cell attachment.
# 3. Compounds and intraplate control (Bortezomib; final concentration range 228 pM - 7.5 uM) were transferred (16 nL) via pintool (Wako Automation), for a final concentration of 15.6 nM - 30.0 uM (most substances).
# 4. Plates were incubated for ~72 hours at 37C, 95% humidity, 5% CO2.
# 5. Plates were then dispensed with 2.5 uL of CellTiter-Glo.
# 6. The assay plates were centrifuged for 15 seconds at 1,000 RPM's.
# 7. The plates were incubated for 30-minute at room temperature.
# 8. Luminescence intensity was detected using a PerkinElmer ViewLux microplate reader.
# […]
# [4] = target: Cytochrome P450 1A2 (Homo sapiens) (UniProt P05177); assay: qHTS for inhibitors of CYPIA2 against the NCATS DSHEA and TCM libraries (AID 1919976);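 note: light from luciferin formed by CYP1A2 from a pro-luciferin substrate; series mostly up to about 37 µM; % is set by controls: 0 for no effect and ±100 for the full control effect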
# Outline: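 Enzyme and pro-luciferin substrate, or substrate alone as no-enzyme background, are pre-incubated with test samples for 15 min at room temperature. NADPH regeneration system (1x final) initiates a 30-45 min dark reaction; luciferase detection reagent follows before luminescence reading.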
# [5] = qHTS Counterscreen for compound interference against the NCATS DSHEA and TCM libraries (AID 1919978); details: firefly luciferase detection reagent interference, luminescence;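 note: compounds preincubated with 1 µM D-luciferin or buffer before detection reagent; % of control where 0% means no effect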
# Outline: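 Luminescence counterscreen for detection-kit interference: compounds at 19.5 nM–39.8 uM final, 15 min RT with 1 uM D-luciferin or buffer only; detection reagent added, 30 min RT, then read.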
# [6] = Dual reporter qHTS for agonist of Pregnane X Receptor (hPXR) against the NCATS DSHEA and TCM libraries: Fluorescence readout (AID 1920058); note: 0% is about no effect
# Outline: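 Cells were plated at 2000 per well and allowed to attach for 5 h. Test substances were pinned in and incubated roughly 24 h. CellTiter-Fluor was then added and fluorescence measured after 1 h.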
# [7] = target: Nuclear receptor subfamily 1 group I member 2 (Homo sapiens) (UniProt O75469); assay: Dual reporter qHTS for agonist of Pregnane X Receptor (hPXR) against the NCATS DSHEA and TCM libraries: Luminescence readout (AID 1920059); note: 0% is about no effect
# Outline: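 Luminescent PXR reporter read (ONE-Glo) after a CellTiter-Fluor viability read, following 24 h, 37C treatment of HepG2 cells stably carrying hPXR-Luc.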
# [8] = target: Nuclear receptor subfamily 1 group I member 2 (Homo sapiens) (UniProt O75469); assay: Dual reporter qHTS for antagonist of Pregnane X Receptor (hPXR) against the NCATS DSHEA and TCM libraries: Luminescence Readout (AID 1920060);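 note: HepG2 cells carrying hPXR luciferase reporter stimulated with rifampicin at 2 µM; 0% is about no effect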
# From the text: as §1, §2, §3, §4, §5, §6
# For PXR luciferase reporter gene assays, we used hPXR-LucHepG2cells provided by Dr. Taosheng Chen (Department of Chemical Biology and Therapeutics, St. Jude Children's Research Hospital). Cells were cultured in EMEM supplemented with 10% fetal bovine serum, 100U/mL penicillin and 100ug/mL streptomycin, and 500ug/mL of geneticin.
# as §7, §8
# 1; Cells; 5 uL; hPXR-LucHepG2; white solid-bottom Greiner plate.
# 2; Incubation; 5h; 37C, 95% humidity, 5% CO2
# 3; Compounds and control; 23 nL; Kalypsis pintool (Wako USA).
# 4; Reagent; 1uL; rifampicin (RIF) in the antagonist mode.
# 6; Reagent; 1 uL; CellTiter-Fluor detection reagent.
# 7; Incubation; 1 hr; 37C, 5% CO2.
# 8; Read; Fluorescence; ViewLux plate reader.
# 9; Reagent; 4 uL; ONE-Glo Luciferase detection reagent.
# 10; Incubation; 30 min; room temperature.
# 11; Read; Luminescence; ViewLux plate reader.
# as §9
# 1. Briefly, 5uL of hPXR-LucHepG2 cells in phenol red-free DMEM containing 5% charcoal-stripped FBS, 1 mM sodium pyruvate (Invitrogen), 2 mM L-glutamine (Invitrogen), and 100 U/mL penicillin and 100ug/mL streptomycin were dispensed using a BioRAPTR FRD at 4 x 10^5cells/mL (2000cells/well) in tissue culture-treated 1536-well white assay plates (GreinerBio-One).
# 2. Plates were incubated for 5h at 37C, 95% humidity, and 5% CO2 to allow for cell attachment.
# 3. Compounds (final concentration for most substances ranged from 15.6 nM to 45.9uM), positive SPA70 (final concentration range of 2.8 nM to 92uM for the antagonist mode), and cytotoxicity control tetraoctyl ammonium bromide (final concentration of 92uM) were transferred (23 nL) via pintool (Wako Automation).
# 4-5. […]
# [9] = Dual reporter qHTS for antagonist of Pregnane X Receptor (hPXR) against the NCATS DSHEA and TCM libraries: Fluorescence Readout (AID 1920061); note: 0% is about no effect
# Outline: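 In antagonist mode, 2 uM rifampicin was added to hPXR-Luc HepG2 cells alongside test substances, incubated 24 h at 37 C; luminescence gave reporter activity, and CellTiter-Fluor fluorescence (405/540 nm) gave viability.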
# [10] = measured here: PEO1 parental Z-AUC
# Nuclear receptor subfamily 1 group I member 2 (Homo sapiens), sequence (O75469 whole entry, looked up): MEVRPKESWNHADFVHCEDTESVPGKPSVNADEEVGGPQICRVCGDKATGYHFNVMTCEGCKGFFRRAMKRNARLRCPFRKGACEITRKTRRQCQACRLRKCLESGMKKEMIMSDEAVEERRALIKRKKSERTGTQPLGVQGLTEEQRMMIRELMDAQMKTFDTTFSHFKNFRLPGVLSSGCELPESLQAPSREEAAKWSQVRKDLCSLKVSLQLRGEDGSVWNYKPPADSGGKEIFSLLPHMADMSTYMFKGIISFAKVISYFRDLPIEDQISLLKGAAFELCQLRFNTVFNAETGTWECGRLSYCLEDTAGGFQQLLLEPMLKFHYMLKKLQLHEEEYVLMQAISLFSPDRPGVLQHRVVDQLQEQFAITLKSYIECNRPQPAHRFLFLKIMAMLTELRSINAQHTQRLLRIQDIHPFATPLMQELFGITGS
# Cytochrome P450 1A2 (Homo sapiens), sequence (P05177 whole entry, looked up): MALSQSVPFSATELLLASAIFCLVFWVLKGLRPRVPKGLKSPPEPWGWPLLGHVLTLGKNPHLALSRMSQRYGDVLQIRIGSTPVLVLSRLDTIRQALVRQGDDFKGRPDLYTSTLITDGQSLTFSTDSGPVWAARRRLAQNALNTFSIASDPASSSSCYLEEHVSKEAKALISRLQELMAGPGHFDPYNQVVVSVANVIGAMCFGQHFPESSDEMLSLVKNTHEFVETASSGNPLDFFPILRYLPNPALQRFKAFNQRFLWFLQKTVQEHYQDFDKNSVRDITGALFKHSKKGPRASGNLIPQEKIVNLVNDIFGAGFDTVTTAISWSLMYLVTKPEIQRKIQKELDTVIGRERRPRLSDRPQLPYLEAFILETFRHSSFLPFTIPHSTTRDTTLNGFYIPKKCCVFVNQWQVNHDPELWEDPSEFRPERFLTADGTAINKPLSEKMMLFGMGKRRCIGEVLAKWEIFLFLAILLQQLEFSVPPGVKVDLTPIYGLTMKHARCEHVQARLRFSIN
# Cytochrome P450 2C19 (Homo sapiens), sequence (P33261 whole entry, looked up, canonical isoform): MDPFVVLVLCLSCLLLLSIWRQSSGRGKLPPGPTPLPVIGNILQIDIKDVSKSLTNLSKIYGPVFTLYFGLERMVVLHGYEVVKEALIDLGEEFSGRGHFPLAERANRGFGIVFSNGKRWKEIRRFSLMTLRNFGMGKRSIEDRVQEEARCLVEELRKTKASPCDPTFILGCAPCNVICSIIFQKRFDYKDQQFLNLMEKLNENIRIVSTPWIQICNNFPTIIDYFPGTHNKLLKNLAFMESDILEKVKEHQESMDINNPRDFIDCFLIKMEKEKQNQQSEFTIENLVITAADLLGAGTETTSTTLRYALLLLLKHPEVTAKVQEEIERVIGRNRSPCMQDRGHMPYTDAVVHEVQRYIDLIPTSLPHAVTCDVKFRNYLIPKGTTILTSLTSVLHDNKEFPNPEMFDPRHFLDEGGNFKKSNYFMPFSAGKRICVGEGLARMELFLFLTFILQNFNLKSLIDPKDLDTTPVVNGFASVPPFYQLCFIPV
structure (smiles),measurement,setting,value
COc1ccc(Cl)c(Nc2nc3ccccc3nc2NS(=O)(=O)c2cccc(NC(=O)C(C)(C)N)c2)c1,Z-AUC,[1],-0.00434 (inactive)
same,Z-AUC,[1]; [10],0.542
same,Z-AUC,[1]; measured here: PEO4 Z-AUC,0.742
CC1CC[C@]2(C(=O)O)CC[C@]3(C(=O)O)C(=CCC4[C@@]5(C)CC[C@H](OC6OC(C)C(O)C(OC7OC(CO)C(O)C(O)C7O)C6O)C(C)(C)C5CC[C@]43C)C2C1C (stereo not given in full),Potency,[2],inactive
same,outcome,[3],inactive
same,Potency,[4],inactive
same,max response,[5],-1.38% (inactive)
same,outcome,[6],inactive
same,outcome,[7],inactive
same,outcome,[8],inactive
same,outcome,[9],inactive
CCN1CCN(Cc2ccc(NC(=O)Nc3ccc(Oc4cc(NC)ncn4)cc3)cc2C(F)(F)F)CC1,Potency,[1],4.9 µM (active)
same,Z-AUC,[1]; [10],-1.75
same,Z-AUC,[1]; measured here: PEO4 Z-AUC,-1.71
C[C@H](Nc1ncnc2nc[nH]c12)c1cc2ccc(F)cc2nc1-c1ccccn1,Z-AUC,[1],-0.541 (inactive)
same,Z-AUC,[1]; [10],-0.257
same,Z-AUC,[1]; measured here: PEO4 Z-AUC,0.432
C[C@@]12CC[C@@H]3[C@@](CC[C@H]4[C@@]3(C)CCC[C@@]4(C)C(=O)O)(CC1=O)C2,Potency,[2],14.1 µM (active)
same,outcome,[3],inactive
same,Potency,[4],inactive
same,max response,[5],0.713% (inactive)
same,outcome,[6],inactive
same,outcome,[7],inactive
same,outcome,[8],inactive
same,outcome,[9],inactive
c1cn2cc(-c3ccc4cn[nH]c4c3)nc(Nc3ccc(N4CCOCC4)cc3)c2n1,Z-AUC,[1],-0.306 (inactive)
same,Z-AUC,[1]; [10],-0.0182
same,Z-AUC,[1]; measured here: PEO4 Z-AUC,0.447
O=C(/C=C/c1cccc(S(=O)(=O)Nc2ccccc2)c1)NO,Z-AUC,[1],-0.934 (inactive)
same,Z-AUC,[1]; [10],-1.03
same,Z-AUC,[1]; measured here: PEO4 Z-AUC,-1.35
CN[C@@H]1[C@H](O[C@H]2[C@H](O[C@@H]3[C@@H](O)[C@H](O)[C@@H](N=C(N)N)[C@H](O)[C@H]3N=C(N)N)O[C@@H](C)[C@]2(O)C=O)O[C@@H](CO)[C@H](O)[C@H]1O,Z-AUC,[1],1.52 (inactive)
same,Z-AUC,[1]; [10],0.947
same,Z-AUC,[1]; measured here: PEO4 Z-AUC,1.26
CS(=O)(=O)N1CCC(NC(=O)c2[nH]ncc2NC(=O)c2c(Cl)cccc2Cl)CC1,Z-AUC,[1],-1.39 (inactive)
same,Z-AUC,[1]; [10],-1.73
same,Z-AUC,[1]; measured here: PEO4 Z-AUC,-1.67
CCOCc1nc2c(N)nc3ccccc3c2n1CC(C)(C)O,Z-AUC,[1],-0.746 (inactive)
same,Z-AUC,[1]; [10],-0.509
same,Z-AUC,[1]; measured here: PEO4 Z-AUC,-0.947

# Source: PubChem BioAssay (NCATS)
